Source: PubChem
hERG WT inh = KCNH2 (human, wildtype) channel inhibition; U2OS, BacMam KCNH2, thallium flux FluxOr; hits give low values; activity change, % at 1.84 µM; 0.37% of 340,000 active; AID 720551; Q12809;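 active means maximum activity change below -70%; inconclusive means maximum activity change between -70% and -50%; inactive means maximum activity change above -50%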; further: on the % scale 0 is the no-effect control and ±100 the full control effect
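U2OS cells transduced with wild-type KCNH2 virus are loaded with FluxOr dye for 45 min, and thallium flux is measured in kinetic reads before and after stimulation buffer. Rate constants are normalized to DMSO controls.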
EPAC2 antag = antagonists of human EPAC2. EPAC2 GEF exchange of Rap1B-BODIPY-GDP, fluorescence. Potency, µM (highest dose often 114 µM), for the others: at the highest dose activity, negative = inhibition, actives largely listed as inhibitors. 0.18% of 360,000 active; further: potency means the concentration at half of the fitted maximal effect; on the % scale 0 is the no-effect control and ±100 the full control effect; nearly all actives have a fitted effect of over 45% in size
Target sequence (Q8WZA2 whole entry, looked up): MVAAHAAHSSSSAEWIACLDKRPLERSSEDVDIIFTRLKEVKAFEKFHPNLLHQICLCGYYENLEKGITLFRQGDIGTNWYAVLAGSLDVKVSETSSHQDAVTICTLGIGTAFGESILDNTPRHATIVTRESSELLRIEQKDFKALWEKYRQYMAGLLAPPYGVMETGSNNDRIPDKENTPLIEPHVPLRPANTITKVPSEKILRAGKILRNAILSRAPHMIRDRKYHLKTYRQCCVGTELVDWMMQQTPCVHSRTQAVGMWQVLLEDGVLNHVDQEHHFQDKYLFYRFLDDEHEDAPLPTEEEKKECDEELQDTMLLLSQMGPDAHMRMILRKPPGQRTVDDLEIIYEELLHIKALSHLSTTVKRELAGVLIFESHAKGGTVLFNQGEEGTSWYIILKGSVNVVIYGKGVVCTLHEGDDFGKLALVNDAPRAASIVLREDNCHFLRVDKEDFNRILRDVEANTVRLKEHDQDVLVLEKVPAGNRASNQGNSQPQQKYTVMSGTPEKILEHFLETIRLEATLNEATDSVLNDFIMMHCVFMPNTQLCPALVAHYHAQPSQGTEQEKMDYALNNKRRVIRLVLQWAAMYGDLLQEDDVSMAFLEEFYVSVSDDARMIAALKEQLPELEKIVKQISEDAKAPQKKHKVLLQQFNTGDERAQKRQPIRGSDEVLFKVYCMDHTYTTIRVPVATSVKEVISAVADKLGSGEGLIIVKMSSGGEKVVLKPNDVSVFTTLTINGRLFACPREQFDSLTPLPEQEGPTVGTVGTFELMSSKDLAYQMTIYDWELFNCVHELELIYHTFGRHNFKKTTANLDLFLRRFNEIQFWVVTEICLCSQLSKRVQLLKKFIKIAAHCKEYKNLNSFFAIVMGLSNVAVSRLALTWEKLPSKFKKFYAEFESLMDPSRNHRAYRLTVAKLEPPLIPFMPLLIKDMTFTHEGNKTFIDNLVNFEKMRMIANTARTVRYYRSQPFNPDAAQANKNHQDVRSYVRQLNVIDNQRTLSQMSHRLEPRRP
EPAC1 ag = agonists of human EPAC1 | 0.073% of 360,000 active | O95398 | EPAC1 agonist qHTS, biochemical assay; response scale: 100% = response to 6.5 mM cAMP | Potency, µM (top dose mostly 154 µM), for the others: at the top dose activation, actives largely listed as activators | AID 720707; further: potency means the concentration at half of the fitted maximal effect; nearly all actives have a fitted effect of over 60% in size
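Compounds were pinned as a concentration titration into mixtures of EPAC1 (100 nM), BODIPY-GDP-loaded Rap1B (250 nM) and GDP (50 uM). After 5 min at room temperature, fluorescence was followed for 30 min; activity was scaled to 6.5 mM cAMP.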
KCNH2 3.1 inh = inhibitors of human KCNH2 3.1 potassium channel isoform; U2OS KCNH2 3.1, thallium flux FluxOr; hits give low values; activity change, % (tested at about 1.8 µM); 0.95% of 340,000 active;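 active means maximum activity change below -70%; inconclusive means maximum activity change from -70% to -50%; inactive means maximum activity change above -50%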;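 further: thallium influx rate constant from kinetic fluorescence after stimulation buffer; on the % scale 0 is the no-effect control and ±100 the full control effect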
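Virally transduced U2OS (3.1 isoform, 4 h infection in dark at RT) → overnight 37 C → FluxOr + Red40 in HBSS/HEPES, 45 min → stimulation buffer, 2 min kinetic read → rate constant vs DMSO controls.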
EPAC1 antagonist = EPAC1 (human) antagonism; Potency, µM (series often up to 115 µM), for inactives: at the highest dose activity change, negative = inhibition, hits mostly inhibitors; EPAC1 GEF assay, Rap1b-BODIPY-GDP exchange fluorescence; 0.14% of 360,000 active; O95398;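 further: potency means the concentration at half of the fitted maximal effect; plate controls were vehicle for no effect and positive control for full effect; nearly all actives have a fitted effect of over 50% in size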
EPAC2 ag = activates human EPAC2 exchange factor | Q8WZA2 | EPAC2 activation, biochemical qHTS; response scale: 100% = 6.5 mM cAMP response | Potency, µM (series often up to 154 µM), for the others: at the top dose activation, hits mostly activators | 0.079% of 360,000 active | AID 720711; further: potency means the concentration at half of the fitted maximal effect; nearly all actives have a fitted effect of over 50% in size
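In this primary screen, activation is scored as increased exchange of BODIPY-GDP from Rap1B by 100 nM EPAC2, with 50 uM GDP as competitor. Signal is normalized to the 6.5 mM cAMP agonist control.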
Starred values were filed as active, the others as inactive; i = inactive; u = inconclusive; x = no result given; [ ] = another dose, or the depositor's remark. Most compounds without a hit are left out; they make up all but 1.4% or so of the library. Unless noted, the call rests on the fitted dose curve; in most records, active means well fitted curve in the direction sought with a large enough effect; inconclusive means small, poorly fitted or top-dose-only effect, or another doubt; inactive means no such curve, though single readings can be large; an effect the other way counts as inactive or inconclusive.

SMILES	hERG WT inh	EPAC2 antag	EPAC1 ag	KCNH2 3.1 inh	EPAC1 antagonist	EPAC2 ag
CC(=O)Nc1ccc(S(=O)(=O)N2CCC(c3nnc(-c4ccc(C)cc4)o3)CC2)cc1	9	2%	-8%	-137*	1%	5%
CC(Oc1ccccc1F)c1nnc(SCC(=O)Nc2ccc(N3CCOCC3)cc2)o1 (stereo not given)	11	-2%	3%	9	-12%	2%
COc1ccc(-c2cc(C(=O)Nc3ccc(OC)cc3OC)no2)cc1	2	4%	10%	-108*	3%	4%
CCOc1ccc(S(=O)(=O)Nc2c(C)n(C)n(-c3ccccc3)c2=O)cc1	-197*	10%	-2%	17	-2%	3%
COc1ccc(CC(N)c2csc(Nc3cc(NCc4ccco4)ncn3)n2)cc1 (stereo not given)	x	-8%	3%	x	-8%	9%
O=C(NC(=S)NC1C2CC3CC(C2)CC1C3)c1ccccc1 (stereo not given)	14	1%	-16%	8	-28%	7%
CC(=O)c1ccc(N2CCN(S(=O)(=O)c3ccc4c(c3)CCC(=O)N4)CC2)cc1	x	16%	4%	x	-15%	6%
O=C(CSc1nc2ccccc2o1)N/N=C/c1ccc(O)c(O)c1	-2	-11%	3%	0	50µM*	10%
CCN1CC(CN(C)Cc2cn(-c3ccc(C)cc3)nc2-c2cccc(C)c2)CC1=O (stereo not given)	i	-15%	-10%	-27	-19%	5%
O=C(NNC(=O)c1ccccc1-n1cccc1)c1cccnc1	-4	14%	1%	-3	10%	5%
O=C(NCCCN1CCN(CCCNC(=O)c2cccc(Cl)c2)CC1)c1cccc(Cl)c1	-100*	4%	3%	-89*	8%	-5%
COc1ccc(NC(=O)[C@@H]2O[C@H](CO)[C@H](O)[C@H](O)[C@H]2O)cc1F	x	6%	12%	x	9%	2%
COc1cc2ccccc2cc1C(=O)NC(=S)Nc1ccc(C(=O)O)cc1	1	-6%	2%	-1	-10%	14%
COc1ccc(C)cc1NC(C)C(=O)NC(=O)NC1CCCCC1 (stereo not given)	-3	-3%	11%	-97*	7%	5%
COc1ccc2sc(SCCCS(=O)(=O)O)[n+](CCCS(=O)(=O)[O-])c2c1	-156*	-10%	1%	-203*	5%	23%
N=C1/C(=C\c2coc3ccccc3c2=O)C(=O)N=C2SC(c3ccncc3)=NN12	-3	28%	100µM*	-19	-4%	63µM*
CC1CCCC(NC(=O)COC(=O)[C@@H](NC(=O)c2ccc(F)cc2)C(C)C)C1C (stereo not given in full)	1	-6%	-9%	4	-10%	-1%
CCC(C)(C)NC(=O)Cc1ccc(Cl)cc1	5	-7%	0%	-10	u	11%
COc1ccc(CC(=O)OCC(=O)c2ccc[nH]2)cc1	-284*	16%	-2%	13	-3%	17%
COc1ccc(C(OCC(O)CNCCc2ccc(S(N)(=O)=O)cc2)c2ccc(OC)cc2)cc1 (stereo not given)	-25	-9%	8%	u	-3%	8%
O=C(O)CCCC(=O)NNC(=O)c1cccc(Br)c1	6	0%	0%	-98*	-6%	7%
CC(=O)Nc1c(C(=O)Nc2ccc3c(c2)OCO3)oc2ccccc12	-72*	-5%	9%	6	-8%	13%
CC1CCN(CCCNC(=O)COc2cc(=O)n(C)c3ccccc23)CC1	13	1%	16%	-4	-30%	0%
COc1ccc(/C=N/NC(=O)c2nc(-c3ccccc3)cc(-c3ccccc3)n2)cc1OC	-4	3%	-6%	-72*	1%	-3%
c1ccc(N2CCN(c3ccccc3)C2c2cccs2)cc1	-132*	3%[57.1 µM]	7%	3	2%	9%
SMILES	hERG WT inh	EPAC2 antag	EPAC1 ag	KCNH2 3.1 inh	EPAC1 antagonist	EPAC2 ag
CC(C)C[C@@H](CSc1ccc(Br)cc1)N1CCN(CCc2ccccc2)CCC1=O	x	-7%	-4%	x	25%	15%
COc1cccc(-c2nn(C)c3sc(C(=O)NCc4ccc5c(c4)OCO5)cc23)c1	-4	10%	4%	-92*	-4%	10%
COc1cccc(CC2(CO)CCCN(Cc3ccc(OC)c(C)c3OC)C2)c1 (stereo not given)	-79*	2%	7%	-113*	-8%	20%
Cc1ccc(S(=O)(=O)N(C)Cc2ccc(C(=O)N/N=C/c3ccc(OC(F)F)cc3OC(F)F)cc2)cc1	-25	-1%	-14%	-75*	-14%	-2%
CCOC(=O)c1ccc(NC(=O)N2CCN(CCc3ccccc3)CC2)cc1	-18	-25%	4%	-2	-9%	10%
O=C(c1ccc(F)cc1)N1CCC2(CC1)NCCc1[nH]cnc12	6	4%	-12%	-7	7%	-1%
COC(=O)[C@H]1[C@H]2C[C@@H]3c4[nH]c5cc(OC)ccc5c4CCN3C[C@H]2C[C@@H](OC(=O)/C=C/c2cc(OC)c(OC)c(OC)c2)[C@@H]1OC	-31	-4%	0%	-73*	-5%	-3%
COc1cc(/C=C2\COC/C(=C\c3ccc(O)c(OC)c3)C2=O)ccc1O	-9	-13%	3%	7	89µM*	7%
CCOc1ccc(OCc2ccc(C(=O)N/N=C(\C)c3ccccn3)cc2)cc1	-72*	-9%	10%	-12	-1%	3%
CC(C)C(=O)N1CCC1(C)C(=O)Nc1ccc2[nH]ccc2c1 (stereo not given)	x	3%	2%	x	-8%	7%
Oc1[nH]c2ccccc2c1N=Nc1ccc(F)cc1	-3	102%	-229%	1	93%	-208%
CN(Cc1c(C(=O)N/N=C/c2cccc(Cl)c2)nnn1-c1nonc1N)c1ccccc1	3	-4%	12%	2	-11%	12%
O=S(=O)(Nc1nccs1)c1ccc(NCc2cc(Br)cc(Br)c2O)cc1	-4	2.8µM*	-8%	-14	u	6%
CCOC(=O)c1c(C)[nH]c(C(=O)COC(=O)c2ccc([N+](=O)[O-])o2)c1C	-8	0%	1%	0	3%	0%
CCOC1=CC2=C(C(=O)C(Cl)=CC2=O)[C@@H]2CN(S(=O)(=O)c3ccc(C)cc3)[C@@H](c3ccccc3)[C@H]12	x	-4%	-5%	x	56µM*	2%
O=C(CSc1nnc(-c2ccco2)c(-c2ccco2)n1)c1ccccc1	-5	-2%	18%	-5	u	12%
CCCCC[C@H]1CN(Cc2ccc(OC)cc2)C(=O)[C@@H]1CC(=O)NCc1ccccc1	4	u	-26%	-5	-13%	14%
